# Compound activity as filed in PubChem.
# TDP1 cell CPT = qHTS for Inhibitors of human tyrosyl-DNA phosphodiesterase 1 (TDP1): qHTS in cells in presence of CPT | chicken DT40 Tdp1-/-;hTDP1 cells + 20 nM CPT, ATP luminescence, 48 h | Potency, µM (titrated, usually from 46.2 µM), for inactives: at the top dose activity change, negative = growth inhibition, usual class: inhibitors | 420,000 compounds, 12% hits | AID 686979, 2013; also: potency is read from the fitted curve at half-maximal effect; nearly all actives have a fitted effect of over 55% in size
#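 Chicken DT40 Tdp1-/- cells complemented with human TDP1, 400 cells/well, exposed to compounds plus 20 nM camptothecin for at least 48 h at 37 C; viability read as ATP content by CellTiter-Glo luminescence.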
# RORg inh = qHTS for inhibitors of ROR gamma transcriptional activity; Drosophila S2 Gal4-RORgamma UAS-luciferase reporter, 20 h; Potency, µM (highest dose often 53.6 µM), for inactives: at the highest dose activity change, negative = inhibition, most hits filed as inhibitors; 310,000 compounds, 5.4% hits; also: potency is read from the fitted curve at half-maximal effect; nearly all actives have a fitted effect of over 60% in size
# Target sequence (P51450 whole entry, looked up, the tested form may be a part): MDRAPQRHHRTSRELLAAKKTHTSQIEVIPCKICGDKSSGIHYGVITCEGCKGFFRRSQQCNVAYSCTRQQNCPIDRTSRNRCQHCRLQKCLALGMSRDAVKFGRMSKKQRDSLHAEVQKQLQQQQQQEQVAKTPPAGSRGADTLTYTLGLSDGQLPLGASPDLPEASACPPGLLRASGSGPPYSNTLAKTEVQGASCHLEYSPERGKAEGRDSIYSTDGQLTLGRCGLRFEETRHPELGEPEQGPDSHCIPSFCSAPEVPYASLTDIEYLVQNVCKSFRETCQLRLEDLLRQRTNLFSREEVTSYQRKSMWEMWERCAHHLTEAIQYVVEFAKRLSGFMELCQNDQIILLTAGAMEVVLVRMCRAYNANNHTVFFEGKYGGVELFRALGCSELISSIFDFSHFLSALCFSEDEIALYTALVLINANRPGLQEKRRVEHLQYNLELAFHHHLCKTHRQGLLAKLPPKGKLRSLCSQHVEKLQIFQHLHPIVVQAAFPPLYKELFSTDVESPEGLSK
#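 Stable Schneider cell line, Gal4 DNA-binding domain fused to ROR gamma, UAS-luciferase. Cmpd 1 hr RT → CuSO4 700 uM final → 20 hr RT → luciferase reagent 10 min → luminescence.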
# TDP1 cell noCPT = qHTS for Inhibitors of human tyrosyl-DNA phosphodiesterase 1 (TDP1): qHTS in cells in absence of CPT. DT40 Tdp1-/- hTDP1 cells, no CPT, ATP luminescence, 48 h. Potency, µM (highest dose often 46.2 µM), for inactives: at the highest dose activity change, negative = growth inhibition, actives largely listed as inhibitors. 420,000 compounds, 15% hits. AID 686978, 2013; also: potency is read from the fitted curve at half-maximal effect; nearly all actives have a fitted effect of over 55% in size
#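 Chicken DT40 Tdp1-/- cells stably complemented with human TDP1 were seeded at 400 cells/well with DMSO in place of 20 nM camptothecin. After compound pinning, cells grew at least 48 hr at 37 °C; viability read by CellTiter-Glo luminescence.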
# VP16 counter = VP16 counterscreen qHTS for inhibitors of ROR gamma transcriptional activity; Drosophila S2 Gal4-VP16 UAS-luciferase, luminescence, 20 h; Potency, µM (titrated, usually from 53.6 µM), inactives show top-dose activity, negative = inhibition, actives largely listed as inhibitors; 310,000 compounds, 3.5% hits; AID 2546, 2010;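 also: Gal4-VP16 expression switched on by copper sulfate through the metallothionein promoter; potency is read from the fitted curve at half-maximal effect; nearly all actives have a fitted effect of over 50% in size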
# IL1B secr inh = qHTS for Inhibitors of Inflammasome Signaling: IL-1-beta AlphaLISA Primary Screen | THP-1 LPS/ATP IL-1B secretion, AlphaLISA, 16 h; active compounds read low | activity change, % at 57.5 µM | 360,000 compounds, 4.7% hits | AID 743279, 2014; in the data active = activity change below about -50%; inconclusive = mostly about -30% to -49%
#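 Secreted IL-1B measured by AlphaLISA bead assay after 16 h compound exposure of THP-1 cells; compounds (final up to 57.5 uM) added 1 h before LPS (250 ng/mL) and ATP (1.25 mM) stimulation; lower signal means less secretion.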
# ELG1 DNA repair = qHTS screen for small molecules that inhibit ELG1-dependent DNA repair in human embryonic kidney (HEK293T) cells expressing luciferase-tagged ELG1 | HEK293T ELG1-luciferase reporter, luminescence, 16 h; DNA damage induced by 5-fluorouridine | Potency, µM (doses to about 46.1 µM), for the others: at the highest dose activity change, negative = inhibition, hits mostly inhibitors | 330,000 compounds, 2.3% hits | AID 504467, 2011; also: potency is read from the fitted curve at half-maximal effect; nearly all actives have a fitted effect of over 55% in size
#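 In this reporter screen, reduction of luminescence relative to DMSO vehicle indicated activity. Compounds and 5-fluorouridine were added together to 2,000 cells per well, incubated for 16 hr at 37 °C, then developed with ONE-Glo.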
# ELG1 FLuc counter = qHTS screen for small molecules that inhibit ELG1-dependent DNA repair: Hit Confirmation in Cell-Based Luciferin Assay; shares compounds with ELG1 DNA repair; cell-free firefly luciferase luminescence counter-screen, ViewLux; Potency, µM (top dose mostly 46.1 µM), for inactives: at the top dose activity change, negative = inhibition, hits mostly inhibitors; 350 compounds, 3% hits; AID 624247, 2012; also: potency is read from the fitted curve at half-maximal effect
# ELG1-Luc inh = HTS assay for small molecules that inhibit ELG1-dependent DNA repair in human embryonic kidney (HEK293T) cells expressing luciferase-tagged ELG1: Hit Confirmation | shares compounds with ELG1 DNA repair | HEK293T ELG1-luciferase levels, luminescence; cells co-treated with 5-fluorouridine | Potency, µM (titrated, usually from 46.1 µM), for the others: at the highest dose activity change, negative = inhibition, hits mostly inhibitors | 670 compounds, 68% hits | AID 624248, 2012; also: potency is read from the fitted curve at half-maximal effect; nearly all actives have a fitted effect of over 55% in size
# ELG1-Luc MMS = confirmation of human ELG1 repair inhibitors, MMS stimulated; HEK293T luciferase-tagged ELG1 level, MMS stimulated; Potency, µM (top dose mostly 46.1 µM), for the others: at the top dose activity change, negative = inhibition, most hits filed as inhibitors; shares compounds with ELG1 DNA repair; 670 compounds, 53% hits; also: potency is read from the fitted curve at half-maximal effect; nearly all actives have a fitted effect of over 60% in size
# ELG1 5-FU = qHTS screen for small molecules that inhibit ELG1-dependent DNA repair: Hit Confirmation with 5FU Viability. cell viability with 5-FU, ELG1-dependent repair. shares compounds with ELG1 DNA repair. 670 tested, under 10 active. Potency, µM (top dose mostly 46.1 µM), for inactives: at the highest dose activity change, negative = viability loss, actives largely listed as cytotoxic;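 also: ELG1-luc HEK293T cells cotreated with 5-fluorouridine at 10 µM final; potency is read from the fitted curve at half-maximal effect; viability measured 16 h after compound addition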
# ELG1 MMS viab = qHTS screen for small molecules that inhibit ELG1-dependent DNA repair: Hit Confirmation with MMS Viability. shares compounds with ELG1 DNA repair. Cell viability with MMS, ELG1-dependent DNA repair. Potency, µM (series often up to 46.1 µM), for inactives: at the highest dose activity change, negative = viability loss, usual class: cytotoxic. 670 compounds, 33% hits. AID 624251, 2012;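 also: ELG1-luc HEK293T cells co-treated with 10 µM MMS; potency is read from the fitted curve at half-maximal effect; viability read 16 h after compound addition; nearly all actives have a fitted effect of over 60% in size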
# ELG1 unstim viab = qHTS screen for small molecules that inhibit ELG1-dependent DNA repair: Hit Confirmation with Unstimulated Viability Assay; shares compounds with ELG1 DNA repair; cell viability counter-screen, unstimulated, luminescence; Potency, µM (highest dose often 45.9 µM), inactives show top-dose activity change, negative = loss of viability, actives largely listed as cytotoxic; 900 compounds, 8% hits; AID 624252, 2012;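 also: potency is read from the fitted curve at half-maximal effect; compound exposure lasted 16 hours before reading; nearly all actives have a fitted effect of over 55% in size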
# FLuc biochem = qHTS screen for small molecules that inhibit ELG1-dependent DNA repair: Hit Confirmation in Biochemical Luciferin Assay; shares compounds with ELG1 DNA repair; purified firefly luciferase, luminescence counter-screen; AID 624253, 2012; 350 compounds, 10% hits; Potency, µM (series often up to 57.5 µM), for inactives: top-dose activity, negative = inhibition, hits mostly inhibitors; also: potency is read from the fitted curve at half-maximal effect
# An asterisk follows results filed as active; u = inconclusive; x = no result shown. The list is not random: actives were taken first. Their share in the collection is about 21%. Unless noted, calls follow the shape of the dose curve; as a rule, active = well fitted curve in the direction sought with a large enough effect; inconclusive = small, poorly fitted or top-dose-only effect, or another doubt; inactive = no such curve, though single readings can be large; an effect the other way counts as inactive or inconclusive. % is scaled to controls: 0 for no effect and ±100 for the full control effect.
SMILES,TDP1 cell CPT,RORg inh,TDP1 cell noCPT,VP16 counter,IL1B secr inh,ELG1 DNA repair,ELG1 FLuc counter,ELG1-Luc inh,ELG1-Luc MMS,ELG1 5-FU,ELG1 MMS viab,ELG1 unstim viab,FLuc biochem
Cc1ccc(S(=O)(=O)N(C)Cc2ccc(C(=O)NN=C3C4CC5CC(C4)CC3C5)cc2)cc1,2%,16%,-23%,-23%,14,-3%,x,x,x,x,x,x,x
O=C(NC1CCCC1)c1cc(COc2ccc3ncccc3c2)on1,3.7µM*,u,2.1µM*,5µM*,-6,2.3µM*,-3%,u,2.5µM*,-3%,3.2µM*,u,u
Cc1ccc(C2CC(C(F)(F)F)n3ncc(C(=O)NCc4ccco4)c3N2)cc1 (configuration not stated),-28%,-2%,u,-10%,-19,-20%,5%,28µM*,-11%,u,5%,7%,-8%
O=C1c2cccc3cccc(c23)C(=O)N1Cc1cccnc1,1%,2%,u,12%,24,0%,x,x,x,x,x,x,x
O=C(c1cc(COc2ccc3ncccc3c2)on1)N1CCCC1,7.3µM*,u,6.5µM*,13µM*,11,u,25%,41%,13µM*,-1%,16µM*,u,u
COc1cc(C)c(Br)cc1S(=O)(=O)NCc1ccncc1,10µM*,u,9.2µM*,-20%,22,1.6µM*,-6%,-7%,3.2µM*,-7%,3.2µM*,u,-1%
N#Cc1ccc2ccn(CC(=O)NC3CCCCC3)c2c1,2%,13%,-18%,-12%,-2,-6%,x,x,x,x,x,x,x
COc1ccc(-c2nc3ccc(C(=O)NCC(OC)OC)cc3nc2-c2ccc(OC)c(OC)c2)cc1OC,u,-1%,u,-3%,-7,1µM*,x,0.71µM*,8%,u,u,2%,x
Cc1ccc(S(=O)(=O)NCc2ccncc2)c(C)c1C,1.8µM*,u,1.3µM*,0%,-6,0%,-8%,10%,1µM*,-10%,1.1µM*,u,-4%
CCOc1ccc(NC(=O)Cn2cc(C(C)=O)c3ccccc32)cc1,u,19%,u,0%,41,-3%,x,x,x,x,x,x,x
CN(CC1CCCO1)S(=O)(=O)c1ccc(C(=O)Nc2nc3cc4c(cc3s2)OCO4)cc1 (configuration not stated),7.3µM*,0%,10µM*,-22%,27,2.6µM*,x,4.4µM*,1.1µM*,-17%,1.1µM*,u,x
CCOCCCNC(=O)c1ccc2nc(-c3ccc(OC)c(OC)c3)c(-c3ccc(OC)c(OC)c3)nc2c1,u,7%,u,-16%,-21,1.5µM*,x,0.44µM*,u,u,u,u,x
COc1ccc(NC(=O)c2cnc3sc(N4CCOCC4)nn3c2=O)c(OC)c1,-15%,x,3%,x,x,x,x,x,x,x,x,x,x
O=C(NCc1cccnc1)c1ccc(NC(=O)c2ccc(Br)cc2)cc1,9.2µM*,29%,15µM*,-10%,53,2.3µM*,x,-10%,0.025µM*,5%,0.025µM*,-1%,x
COC(=O)C1(C(=O)OC)c2ncccc2N(S(=O)(=O)c2ccc(C)cc2)C1CC(=O)c1ccccc1 (configuration not stated),u,x,u,x,0,x,x,x,x,x,x,x,x
CCOC(=O)N1CCN(C(C(=O)NC2CCCC2)c2ccco2)CC1 (configuration not stated),u,x,-1%,x,12,x,x,x,x,x,x,x,x
O=[N+]([O-])c1cc2c(c(CSc3nnc(Nc4ccccc4)s3)c1)OCOC2,-27%,-1%,u,0%,-18,4.6µM*,x,u,1µM*,0%,0.79µM*,u,x
CCN(CC)S(=O)(=O)c1ccc(N2CCOCC2)c(NC(=O)c2ccc(NC(C)=O)cc2)c1,-26%,0%,19%,-3%,u,3%,x,x,x,x,x,x,x
CCCCNC(=O)CCc1c(C)nc2nc(-c3cc(OC)cc(OC)c3)nn2c1C,-19%,-19%,u,-8%,-8,2.3µM*,x,u,1%,u,u,8%,x
